Measurements from PubChem BioAssay (NCATS).
Results filed as inconclusive are left out. A call without a number means that no potency is given here. The source made the active and inactive calls. The call rests on the fitted dose curve; in most records, active means well fitted inhibition curve with a large enough effect; inconclusive means small, poorly fitted or top-dose-only effect; inactive means flat fitted curve, though single readings scatter. Peptide text beside a SMILES is read from it.

Tests used:
Experiment in all cases: qHTS profiling for inhibitors of Plasmodium falciparum proliferation (AID 504749); further: nearly all actives have a fitted effect of over 60% in size
Conditions in all cases: P. falciparum in erythrocytes, SYBR Green DNA, 72 h; series mostly up to 28.7 µM
CP191 = system: CP191
Outline: (§1)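 In a 72 h erythrocytic culture (37 C, humidified, 5% CO2) at 2.5% hematocrit and 0.3% starting parasitemia, compounds were tested; SYBR Green I in detergent lysis buffer stained parasite DNA overnight.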

CP192 = system: CP192
Outline: as §1

CP194 = system: CP194
Outline: as §1

CP201 = system: CP201
Outline: as §1

CP203 = system: CP203
Outline: as §1

CP211 = system: CP211
Outline: as §1

CP215 = system: CP215
Outline: as §1

CP217 = system: CP217
Outline: as §1

CP238 = system: CP238
Outline: as §1

CP237 = system: CP237
Outline: as §1
Potency means the concentration at half of the fitted maximal effect.

| Structure (SMILES) | Potency (CP191) | Potency (CP192) | Potency (CP194) | Potency (CP201) | Potency (CP203) | Potency (CP211) | Potency (CP215) | Potency (CP217) | Potency (CP238) | Potency (CP237) |
| --- | --- | --- | --- | --- | --- | --- | --- | --- | --- | --- |
| COc1ccc2cc([C@H](C)C(=O)O)ccc2c1 | inactive | inactive | inactive | inactive | inactive | inactive | inactive | inactive | inactive | – |
| COC(=O)[C@H](Cc1ccccc1)NC(=O)[C@@H](N)CC(=O)O (H-Asp-Phe-OMe) | inactive | inactive | inactive | inactive | inactive | inactive | inactive | inactive | inactive | inactive |
| Nc1cccc2c1CN(C1CCC(=O)NC1=O)C2=O (stereo not given) | inactive | inactive | inactive | inactive | inactive | inactive | inactive | inactive | inactive | inactive |
| Nc1ccn([C@@H]2O[C@H](CO)[C@@H](O)C2O)c(=O)n1 (stereo not given in full) | inactive | inactive | inactive | inactive | inactive | inactive | inactive | inactive | inactive | inactive |
| Cc1ccc(C)c(OCCCC(C)(C)C(=O)O)c1 | inactive | inactive | inactive | inactive | – | inactive | inactive | inactive | inactive | inactive |
| COc1cc2c(cc1OC)C1CC(=O)C(CC(C)C)CN1CC2 (stereo not given) | inactive | inactive | inactive | inactive | inactive | inactive | inactive | inactive | inactive | inactive |
| CN(C)CCc1c[nH]c2ccc(Cn3cncn3)cc12 | inactive | inactive | inactive | inactive | – | inactive | inactive | inactive | inactive | inactive |
| CC1(C)CCC(C)(C)c2cc(NC(=O)c3ccc(C(=O)O)cc3)ccc21 | inactive | inactive | inactive | inactive | inactive | inactive | inactive | inactive | inactive | inactive |
| CCCc1cc(=O)[nH]c(=S)[nH]1 | inactive | inactive | inactive | inactive | – | inactive | inactive | inactive | inactive | inactive |
| CCOC(=O)c1c(C)n(C)c2ccc(O)cc12 | inactive | inactive | inactive | inactive | inactive | – | inactive | inactive | inactive | inactive |
| O=C1CCc2ccc(OCCCCN3CCN(c4cccc(Cl)c4Cl)CC3)cc2N1 | 8.91 µM (active) | inactive | inactive | inactive | inactive | inactive | inactive | – | – | 14.1 µM (active) |
| O=c1oc2cc(O)ccc2s1 | inactive | inactive | inactive | inactive | – | inactive | inactive | inactive | inactive | inactive |
| CCN(CCO)CCCC(C)Nc1ccnc2cc(Cl)ccc12 (stereo not given) | inactive | inactive | inactive | inactive | inactive | inactive | inactive | inactive | inactive | inactive |
| C=CCc1cc(OC)c(O)c(C(=O)NCCO)c1 | inactive | inactive | inactive | inactive | inactive | inactive | inactive | inactive | inactive | inactive |
| N=C(N=C(N)N)N1CCOCC1 | inactive | inactive | inactive | inactive | inactive | inactive | inactive | inactive | inactive | inactive |
| CS(=O)(=O)OCCCCOS(C)(=O)=O | inactive | inactive | inactive | inactive | inactive | inactive | inactive | inactive | inactive | inactive |
| COc1ccc(C2(C#N)CCC(C(=O)O)CC2)cc1OC1CCCC1 (stereo not given) | inactive | inactive | inactive | inactive | – | inactive | inactive | inactive | inactive | inactive |
| CCCOc1ccc2nc(NC(=O)OC)[nH]c2c1 | inactive | inactive | inactive | inactive | inactive | inactive | inactive | inactive | inactive | inactive |
| O=C(NC(Cc1cc(=O)[nH]c2ccccc12)C(=O)O)c1ccc(Cl)cc1 (stereo not given) | inactive | inactive | inactive | inactive | inactive | inactive | inactive | inactive | inactive | inactive |
| CC(S)C(=O)NCC(=O)O (stereo not given) | inactive | inactive | inactive | inactive | inactive | inactive | inactive | inactive | inactive | inactive |
| CNC[C@H](O)c1ccc(O)c(O)c1 | inactive | inactive | inactive | inactive | inactive | inactive | – | inactive | inactive | inactive |
| Cc1cc2c(s1)Nc1ccccc1N=C2N1CCN(C)CC1 | inactive | inactive | inactive | inactive | inactive | inactive | inactive | inactive | inactive | inactive |
| CN1C(C(=O)Nc2ccccn2)=C(O)c2sccc2S1(=O)=O | inactive | inactive | inactive | inactive | inactive | inactive | inactive | inactive | inactive | inactive |
| O=C(O)c1cccnc1Nc1cccc(C(F)(F)F)c1 | inactive | inactive | inactive | inactive | inactive | inactive | inactive | inactive | inactive | inactive |
| CCN(CC)CCOc1ccc(Cc2ccccc2)cc1 | inactive | inactive | inactive | inactive | inactive | inactive | inactive | inactive | inactive | inactive |
| O=C1c2ccccc2-c2n[nH]c3cccc1c23 | inactive | inactive | inactive | inactive | inactive | inactive | – | inactive | inactive | inactive |
| C=C(c1ccc(C(=O)O)cc1)c1cc2c(cc1C)C(C)(C)CCC2(C)C | inactive | inactive | inactive | inactive | inactive | inactive | inactive | inactive | inactive | inactive |
| NNc1nncc2ccccc12 | 3.55 µM (active) | inactive | inactive | inactive | – | inactive | – | inactive | inactive | – |

| Structure (SMILES) | Potency (CP191) | Potency (CP192) | Potency (CP194) | Potency (CP201) | Potency (CP203) | Potency (CP211) | Potency (CP215) | Potency (CP217) | Potency (CP238) | Potency (CP237) |
| --- | --- | --- | --- | --- | --- | --- | --- | --- | --- | --- |
| COC(=O)C1=C(C)NC(C)=C(C(=O)OCCCN2CCC(c3ccccc3)(c3ccccc3)CC2)C1c1cccc([N+](=O)[O-])c1 (stereo not given) | 4.47 µM (active) | – | 5.36 µM (active) | 9.53 µM (active) | 9.53 µM (active) | 6.01 µM (active) | 6.75 µM (active) | 3.55 µM (active) | 8.91 µM (active) | 2.82 µM (active) |
| O=C(O)c1cn(-c2ccc(F)cc2)c2cc(N3CCNCC3)c(F)cc2c1=O | inactive | inactive | – | – | – | – | – | inactive | – | – |
| COCCCOc1ccnc(CS(=O)c2nc3ccccc3[nH]2)c1C (stereo not given) | – | inactive | – | inactive | – | inactive | inactive | inactive | inactive | – |
| Clc1ccc(C(Cn2ccnc2)OCc2ccsc2Cl)c(Cl)c1 (stereo not given) | 7.08 µM (active) | 16.9 µM (active) | 8.49 µM (active) | – | – | 13.5 µM (active) | 6.01 µM (active) | 5.01 µM (active) | 10 µM (active) | 3.98 µM (active) |
| Cc1c(C(=O)NN2CCCCC2)nn(-c2ccc(Cl)cc2Cl)c1-c1ccc(Cl)cc1 | 11.2 µM (active) | – | 16.9 µM (active) | – | – | – | 13.5 µM (active) | 11.2 µM (active) | – | 12.6 µM (active) |
| CN(c1nccc(=O)[nH]1)C1CCN(c2nc3ccccc3n2Cc2ccc(F)cc2)CC1 | inactive | inactive | – | inactive | – | – | – | – | inactive | inactive |
| Cc1ccc(NC(=O)c2ccc(CN3CCN(C)CC3)cc2)cc1Nc1nccc(-c2cccnc2)n1 | – | – | – | – | – | – | – | 11.2 µM (active) | – | 8.91 µM (active) |
| CC(C)(S)[C@@H](N)C(=O)O | inactive | – | inactive | inactive | inactive | inactive | inactive | inactive | inactive | inactive |
| CC[C@]1(O)C[C@H]2CN(CCc3c([nH]c4ccccc34)[C@@](C(=O)OC)(c3cc4c(cc3OC)N(C=O)[C@H]3[C@@](O)(C(=O)OC)[C@H](OC(C)=O)[C@]5(CC)C=CCN6CC[C@]43[C@@H]65)C2)C1 | 2.24 µM (active) | – | 1.69 µM (active) | – | – | 2.13 µM (active) | – | 4.47 µM (active) | 2.24 µM (active) | 0.0501 µM (active) |
| CC(C)c1ccc2oc3nc(N)c(C(=O)O)cc3c(=O)c2c1 | – | inactive | inactive | inactive | – | inactive | inactive | – | inactive | inactive |
| CN(C)C(=O)COC(=O)Cc1ccc(OC(=O)c2ccc(N=C(N)N)cc2)cc1 | inactive | inactive | inactive | inactive | – | inactive | – | inactive | inactive | inactive |
| Nc1nc(Cl)nc2c1ncn2[C@H]1C[C@H](O)[C@@H](CO)O1 | inactive | – | – | – | – | – | – | inactive | inactive | inactive |
| CCC[C@@H]1C[C@@H](C(=O)N[C@@H]([C@H]2O[C@H](SC)[C@H](O)[C@@H](O)[C@H]2O)[C@@H](C)O)N(C)C1 | – | – | – | – | – | – | 2.69 µM (active) | – | – | – |
| Cn1c(NCCN(CCO)CCCc2ccc([N+](=O)[O-])cc2)cc(=O)n(C)c1=O | – | inactive | inactive | inactive | inactive | inactive | inactive | inactive | inactive | inactive |
| Cc1cc(=O)c2c(O)c3c(O)cc(=O)c4c3c3c(cc(O)c1c23)C(C)(C)C=4O | 1.12 µM (active) | – | 2.69 µM (active) | – | 1.9 µM (active) | – | 2.39 µM (active) | 0.891 µM (active) | 1 µM (active) | 1.41 µM (active) |
| N=C(N)c1ccc2cc(OC(=O)c3ccc(N=C(N)N)cc3)ccc2c1 | 3.98 µM (active) | inactive | – | – | – | – | – | – | – | 7.08 µM (active) |
| O=C(CS(=O)Cc1ccco1)NCC=CCOc1cc(CN2CCCCC2)ccn1 (stereo not given) | – | inactive | inactive | inactive | – | inactive | inactive | inactive | inactive | inactive |
| CCCCC(CC)COC(=O)C(C#N)=C(c1ccccc1)c1ccccc1 (stereo not given) | – | inactive | – | inactive | inactive | inactive | – | – | inactive | – |
| Cc1nc(Nc2ncc(C(=O)Nc3c(C)cccc3Cl)s2)cc(N2CCN(CCO)CC2)n1 | – | inactive | – | inactive | – | – | – | – | inactive | – |
| COC1=C(OC)C(=O)C(CCCCCCCCCCO)=C(C)C1=O | – | inactive | inactive | inactive | – | inactive | inactive | inactive | inactive | inactive |
| CCC(C)(Oc1ccc(C2(c3ccc(OC(C)(CC)C(=O)O)cc3)CCCCC2)cc1)C(=O)O (stereo not given) | inactive | – | inactive | inactive | inactive | inactive | inactive | inactive | inactive | inactive |
| CCCCCCCCOc1ccccc1C(=O)Nc1ccc(C(=O)OCC[N+](C)(CC)CC)cc1 | 7.94 µM (active) | – | – | – | – | – | – | 10 µM (active) | 8.91 µM (active) | 7.94 µM (active) |
| CCCCCCCCCCCCCCCCCCCCCCO | inactive | inactive | – | inactive | – | inactive | inactive | inactive | inactive | inactive |
| O=C(OC1C[C@H]2CC[C@@H](C1)[N+]21CCCC1)C(O)(c1ccccc1)c1ccccc1 (stereo not given in full) | – | 3.79 µM (active) | – | – | – | 1.9 µM (active) | – | – | 3.55 µM (active) | – |
| Cc1cc(C2CCCCC2)n(O)c(=O)c1 | 3.16 µM (active) | – | – | – | 6.42 µM (active) | 6.42 µM (active) | 1.02 µM (active) | 3.55 µM (active) | – | – |
| CCc1nc(N)nc(N)c1-c1ccc(Cl)cc1 | – | inactive | inactive | inactive | – | – | – | – | inactive | – |
| CC1=C(C)C(=O)C(C(CCCCCC(=O)O)c2ccccc2)=C(C)C1=O (stereo not given) | inactive | inactive | – | inactive | – | – | – | – | inactive | inactive |
